# TGFb SMAD3 inh: inhibitors of TGF-b signaling; HepG2 CAGA-GFP TGF-b/SMAD3 reporter, GFP fluorescence, 18 h; TGF-beta stimulated, 500 pg/mL final; Potency, µM (series often up to 46.1 µM), without a hit: at the top dose activity, negative = inhibition, hits mostly inhibitors; 410,000 tested, 1.2% active; AID 588855; further: potency means the concentration at half of the fitted maximal effect; on the % scale 0 is the no-effect control and ±100 the full control effect; nearly all actives have a fitted effect of over 65% in size
#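 HEPG2 CAGA-GFP reporter cells (1000/well, DMEM with 1% FBS) received compounds, then recombinant TGF-beta at 500 pg/mL final for 18 hours at 37 degrees C. Per-cell GFP summed per well was normalised to unstimulated and stimulated DMSO controls before curve fitting.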
# IL-1B inflam inh: inflammasome signaling inhibition, IL-1 beta readout | THP-1 LPS/ATP IL-1B secretion, AlphaLISA, 16 h; active compounds read low | activity change, % at 57.5 µM | 360,000 tested, 4.7% active; in the data active means activity change below about -50%; inconclusive means mostly about -30% to -49%; further: on the % scale 0 is the no-effect control and ±100 the full control effect
#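 THP-1 cells pretreated 1 hr with compounds (up to 57.5 uM final), then stimulated with LPS (250 ng/mL final) plus ATP (1.25 mM final); secreted IL-1B measured by AlphaLISA after 16 hr, decreased signal indicating inhibition.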
# TDP1 block: TDP1 (human) enzyme inhibition | 350,000 tested, 0.28% active | AID 485290 | Q9NUW8 | recombinant TDP1, AlphaScreen DNA substrate cleavage | Potency, µM (doses to about 130 µM), without a hit: at the top dose activity change, negative = inhibition, actives largely listed as inhibitors; further: potency means the concentration at half of the fitted maximal effect; on the % scale 0 is the no-effect control and ±100 the full control effect; nearly all actives have a fitted effect of over 40% in size
# Target sequence (Q9NUW8 whole entry, looked up): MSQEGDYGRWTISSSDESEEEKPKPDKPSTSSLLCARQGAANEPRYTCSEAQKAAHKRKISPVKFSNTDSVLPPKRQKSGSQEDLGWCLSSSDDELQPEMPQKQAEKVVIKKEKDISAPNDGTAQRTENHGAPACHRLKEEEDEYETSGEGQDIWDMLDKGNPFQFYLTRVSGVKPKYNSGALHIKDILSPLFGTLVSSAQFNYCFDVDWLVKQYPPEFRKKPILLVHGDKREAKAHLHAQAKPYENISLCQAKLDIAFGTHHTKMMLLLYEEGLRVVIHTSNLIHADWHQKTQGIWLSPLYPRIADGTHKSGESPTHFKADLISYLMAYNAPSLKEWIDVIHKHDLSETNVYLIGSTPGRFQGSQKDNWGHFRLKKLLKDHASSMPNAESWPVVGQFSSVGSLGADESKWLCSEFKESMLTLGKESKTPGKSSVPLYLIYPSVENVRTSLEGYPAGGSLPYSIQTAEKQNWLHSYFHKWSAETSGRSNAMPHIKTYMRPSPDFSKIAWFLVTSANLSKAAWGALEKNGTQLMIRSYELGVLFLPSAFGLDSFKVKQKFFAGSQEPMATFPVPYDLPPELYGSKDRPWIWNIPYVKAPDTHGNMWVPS
#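 Tdp1 1 nM final; 15 min RT w/ cpd; substrate 15 nM, 5 min; beads 10 ug/ml, 10 min; AlphaScreen read. Neg ctrl: no enzyme.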
# DT40 TDP1 CPT: DT40-hTDP1 cell growth loss with CPT; Potency, µM (titrated, usually from 46.2 µM), inactives show at the highest dose activity change, negative = growth inhibition, most hits filed as inhibitors; chicken DT40 Tdp1-/-;hTDP1 cells + 20 nM CPT, ATP luminescence, 48 h; 420,000 tested, 12% active; AID 686979; further: potency means the concentration at half of the fitted maximal effect; on the % scale 0 is the no-effect control and ±100 the full control effect; nearly all actives have a fitted effect of over 55% in size
#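 Chicken DT40 Tdp1-/- cells stably complemented with human TDP1 were seeded at 400 cells/well in medium containing 20 nM camptothecin, exposed to pin-transferred compounds, and grown at 37 °C for at least 48 hr. Viability was read as ATP luminescence.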
# HepG2 tox: kills HepG2 cells in TGF-b inhibitor counter-screen; HepG2 CAGA-GFP viability, ATP luminescence, 18 h; 410,000 tested, 0.76% active; Potency, µM (titrated, usually from 46.1 µM), inactives show at the highest dose activity change, negative = cytotoxicity, hits mostly cytotoxic; AID 588856; further: potency means the concentration at half of the fitted maximal effect
#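 HepG2 CAGA-GFP cells (1000/well, DMEM with 1% FBS) received compound, then TGF-beta at 500 pg/mL final, and were incubated 18 hours at 37 degrees C. Viability was read by CellTiter-Glo luminescence. Media-only wells were set as complete cell-killing and DMSO as no toxicity.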
# TDP1 cell noCPT: qHTS for Inhibitors of human tyrosyl-DNA phosphodiesterase 1 (TDP1): qHTS in cells in absence of CPT | Potency, µM (series often up to 46.2 µM), inactives show top-dose activity change, negative = growth inhibition, hits mostly inhibitors | 420,000 tested, 15% active | DT40 Tdp1-/- hTDP1 cells, no CPT, ATP luminescence, 48 h; further: potency means the concentration at half of the fitted maximal effect; on the % scale 0 is the no-effect control and ±100 the full control effect; nearly all actives have a fitted effect of over 55% in size
#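 Growth of hTDP1-complemented DT40 Tdp1-knockout cells is measured by ATP luminescence after at least 48 hr compound exposure at 37 °C, with DMSO substituting for the 20 nM CPT used in the parallel screen.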
# * marks the source's active call; other numbers are inactive results; ? = inconclusive; . = no result shown; [ ] = remark or other dose. An excerpt weighted towards active compounds, which were near 18% of everything screened. Unless noted, the call rests on the fitted dose curve; in most records, active means well fitted curve in the direction sought with a large enough effect; inconclusive means small, poorly fitted or top-dose-only effect, or another doubt; inactive means no such curve, though single readings can be large; an effect the other way counts as inactive or inconclusive.
SMILES,TGFb SMAD3 inh,IL-1B inflam inh,TDP1 block,DT40 TDP1 CPT,HepG2 tox,TDP1 cell noCPT
O=C1c2ccccc2NC(c2ccc(F)cc2)N1Cc1ccccc1 (stereo not given),-26.6%,-18.3,.,?,-19.8%,?
COc1ccc(C(=O)OCC(=O)NC23CC4CC(CC(C4)C2)C3)c(O)c1,-7.6%,13.1,.,23.1µM*,-21.0%,?
O=C(c1ccco1)N1CCN(Cc2cc(=O)c(OCc3c(F)cccc3Cl)co2)CC1,1.7%,-9.0,.,-19.0%,-5.6%,-18.1%
COc1ccccc1NCCC(=O)OCC(=O)Nc1cc([N+](=O)[O-])ccc1F,-5.8%,3.3,5.8%,-5.2%,-1.0%,4.7%
Cc1ccc(C(OCC(C)(C)C[N+](C)(C)C)c2ccccc2)cc1 (stereo not given),10.1%,-52.0*,3.7%,5.8µM*,5.3%,5.17µM*
COc1ccc(N2CCN(C(=O)CN3C(=O)NC4(CCCc5ccccc54)C3=O)CC2)cc1 (stereo not given),7.4%,-4.0,-1.1%,-8.1%,-3.2%,16.4µM*
O=C(CC1CCCCC1)Nc1ccc(-c2ccc3nncn3n2)cc1,-16.4%,-11.6,-2.5%,?,13.1%,18.4µM*
CC(C)N(C(=O)CSc1ccc(S(=O)(=O)N2CCCCC2)cn1)C(C)C,-12.4%,-5.4,-0.5%,16.4µM*,-11.9%,-26.9%
COc1cccc(NS(=O)(=O)c2ccc3[nH]c4c(c3c2)CCCCCC4)c1,?,.,11.0%,16.4µM*,12.6µM*,20.6µM*
C[C@@H]1CNC(=O)c2c(C(=O)N[C@@H](Cc3c[nH]c4ccccc34)C(=O)OC(C)(C)C)ncn21,-0.5%,48.2,.,?,5.3%,?
O=S(=O)(c1ccc(Cl)s1)N1CCN(C/C=C/c2ccccc2)CC1,?,-10.7,6.2%,16.4µM*,-7.1%,?
C=CCCCCCCCCC(=O)N1CCN(c2cc3c(cc2F)c(=O)c(C(=O)O)cn3CC)CC1,-19.5%,27.7,.,20.6µM*,-21.8%,?
O=C(CSc1ccc2nnc(-c3cccc(F)c3)n2n1)N1CCCc2ccccc21,-2.3%,5.6,2.3%,?,-7.4%,18.4µM*
CC(C)C(=O)Nc1c(-c2cccs2)c(=O)c2ccccc2n1C,-2.6%,3.6,0.0%,0.1%,5.4%,-7.1%
COc1cc(NC(=O)c2ccc(C(=O)Nc3cc(OC)c(Cl)cc3OC)cc2)c(OC)cc1Cl,0.8%,.,1.3%[12.3 µM],-2.9%,-1.0%,0.9%
CCC(CO)Nc1ncnc2c1cnn2-c1ccc(Cl)cc1 (stereo not given),1.9%,-4.8,3.7%,-0.2%,-12.5%,-20.1%
Cc1c(NC(=O)C(=O)/C=C(\O)c2ccc(Cl)cc2)c(=O)n(-c2ccccc2)n1C,-6.4%,-56.4*,4.5%,3.1%,-17.3%,-8.3%
COC(=O)c1ccc2nc(-c3ccc(C)cc3)c(Cc3ccsc3)n2c1,-14.0%,45.9,.,18.4µM*,-19.4%,20.6µM*
CN(C)CCCNc1nc2cc(-c3cccc(Cl)c3)sc2c(=O)n1C,?,-24.8,.,?,11.2µM*,?
O=C(NC1CCCCC1)c1ccc2c(c1)N(Cc1ccc(Cl)cc1)C(=O)c1ccccc1S2(=O)=O,0.0%,.,-1.2%,-17.9%,4.0%,-27.8%
O=C(c1ccccc1F)N1CCN(c2ccc([N+](=O)[O-])c3cccnc23)CC1,15.8%,?,6.0%,-25.4%,-2.8%,?
CC(=O)OC1c2c(ccc3ccc(=O)oc23)OC(C)(C)C1OC(=O)CC(C)C (stereo not given),?,0.0,0.0%,23.1µM*,-28.2%,18.4µM*
COC(=O)C(Cc1ccccc1)NC(=S)NC(=O)c1ccccc1 (stereo not given),-0.7%,8.5,0.0%,?,22.2%,18.4µM*
NC(=O)NN=C1CCC(OCc2ccccc2)CC1CC(=O)O (stereo not given),-3.4%,-12.6,.,-1.7%,-10.0%,1.0%
Cc1cc(C)nc(Nc2nc(=O)c3ccccc3s2)n1,?,-16.3,3.8%,?,1.4%,20.6µM*
SMILES,TGFb SMAD3 inh,IL-1B inflam inh,TDP1 block,DT40 TDP1 CPT,HepG2 tox,TDP1 cell noCPT
CCOc1ccc(C(=O)Nc2ccc3oc(-c4ccc(C)cc4C)nc3c2)cc1Br,-9.0%,.,-1.3%[12.3 µM],?,-23.4%,13µM*
O=S(=O)(c1ccc(Br)cc1)c1cnc2ccccc2n1,-26.5%,-100.6*,1.6%,25.9µM*,-31.4%,?
O=C(Nc1ccc(F)cc1)Nc1csc2c1CCCC2,?,.,-1.0%,?,-44.5%,?
CC(C)C(=O)N1CCC1(C)C(=O)Nc1cccc(Oc2ccccc2)c1 (stereo not given),-5.6%,17.5,.,?,-26.2%,?
COc1ccc(C)cc1S(=O)(=O)N1CCN(S(=O)(=O)c2cc(C)ccc2OC)CC1,4.3%,-4.2,0.0%,-13.0%,-0.6%,-14.6%
O=C(NCCc1nc2ccccc2[nH]1)/C(=C/c1ccco1)NC(=O)c1ccc(Br)cc1,-10.5%,0.0,5.7%,23.1µM*,3.2%,?
COc1ccccc1NC(=O)/C=C/c1ccc2c(c1)OCO2,-14.8%,6.2,2.6%,16.4µM*,-14.0%,?
Cc1ccc(-n2ncc(C(=O)NCc3ccco3)c2C2CCN(C(=O)OC(C)(C)C)CC2)cc1,?,.,-2.1%,18.4µM*,-37.9%,18.4µM*
CC(OC(=O)CCN=C1NS(=O)(=O)c2ccccc21)C(=O)N(C)C1CCCCC1 (stereo not given),-0.4%,9.1,0.2%,?,3.8%,?
CCCNC1=C(C)C(=O)CC1,?,11.6,0.0%,-2.4%,9.9%,2.3%
COc1cc(OC)cc(C(=O)NCCCCc2ccccc2)c1,-1.1%,10.2,.,?,1.3%,13µM*
